Test results from the supplement of paper PMC13380429.

Experiments:
[1] = test system: Vero E6 infected with SARS-CoV-2; assay: morphology score (similarity to uninfected cells); higher = more like uninfected cells; conditions: 24 h
[2] = test system: Vero E6 infected with SARS-CoV-2; assay: SARS-CoV-2 infection rate relative to infected DMSO; higher = more infection, active = 60 or less; conditions: 24 h

Row | SMILES | morphology score [1] | SARS-CoV-2 infection rate [2]
1 | Clc1ccc(N2CCN(Cc3c[nH]c4ncccc34)CC2)cc1 (10 µM) | -0.0196 | 108% (inactive)
2 | CN(C)CCN(C)CCc1ccc(Cl)c(Cl)c1 (10 µM) | 0.208 | 82.5% (inactive)
3 | CC(C)=CCC/C(C)=C/CC/C(C)=C/CC[C@]1(C)CCc2cc(O)cc(C)c2O1 [delta-tocotrienol] (10 µM) | 0.0442 | 104% (inactive)
4 | Cc1cc(Cn2nnc3c(-c4ccco4)nc(N)nc32)ccc1N [vipadenant] (10 µM) | 0.0562 | 110% (inactive)
5 | Cc1cccc(Oc2cnc(=O)[nH]c2)c1 [tolimidone] (10 µM) | 0.147 | 106% (inactive)
6 | CCCN1C[C@H](CSC)C[C@@H]2c3cccc4[nH]cc(c34)C[C@H]21 [pergolide] (10 µM) | 0.343 | 78% (inactive)
7 | COc1cc(N2CCC(N3CCN(C)CC3)CC2)ccc1Nc1ncc(Cl)c(Nc2ccccc2P(C)(C)=O)n1 [brigatinib] (0.833333 µM) | -0.178 | 105% (inactive)
8 | Cc1cc(NC(=O)Nc2ccc(F)c(F)c2)n(-c2ccccc2)n1 (10 µM) | 0.105 | 102% (inactive)
9 | Cc1ccc(NC(=O)C2(c3ccc4c(c3)OC(F)(F)O4)CC2)nc1-c1cccc(C(=O)O)c1 [lumacaftor] (10 µM) | 0.0696 | 114% (inactive)
10 | O=C(NO)c1ccc(O)c(O)c1 [didox] (10 µM) | 0.0981 | 96% (inactive)
11 | CC[C@@]1(O)C(=O)OCc2c1cc1n(c2=O)Cc2cc3ccccc3nc2-1 [camptothecin] (0.833333 µM) | -0.218 | 114% (inactive)
12 | C[C@]1(c2nc3c(C(N)=O)cccc3[nH]2)CCCN1 [veliparib] (10 µM) | 0.206 | 109% (inactive)
13 | CCCN1CCC[C@@H]2Cc3nc(N)ncc3C[C@H]21 [quinelorane] (10 µM) | 0.13 | 106% (inactive)
14 | CCC(CC)Nc1nc(C)c(-c2ccc(OC(F)(F)F)cc2OC)nc1OC (10 µM) | 0.2 | 86.5% (inactive)
15 | NS(=O)(=O)c1cc(C(=O)O)cc(N2CCCC2)c1Oc1ccccc1 [piretanide] (10 µM) | 0.0293 | 110% (inactive)
16 | Cc1ccc(C(=O)Nc2ccc(CN3CCN(C)CC3)c(C(F)(F)F)c2)cc1C#Cc1cnc2[nH]ncc2c1 (10 µM) | 0.453 | 98% (inactive)
17 | Clc1ccccc1C(c1ccccc1)(c1ccccc1)n1cccn1 (10 µM) | 0.0967 | 100% (inactive)
18 | CC(/C=C1\SC(=S)N(CC(=O)O)C1=O)=C\c1ccccc1 [epalrestat] (10 µM) | 0.192 | 106% (inactive)
19 | CC(C)CNc1nc(-c2cccc3ncccc23)cn2c(-c3ccc(C(=O)NC4CC4)cc3)cnc12 (10 µM) | -0.233 | 99.5% (inactive)
20 | O=C(O)COCCN1CCN(C(c2ccccc2)c2ccc(Cl)cc2)CC1 (stereo not drawn) [cetirizine] (10 µM) | 0.153 | 98.2% (inactive)
21 | CNC(=O)c1ccc(-c2cnc3ncc(Cc4ccc5ncccc5c4)n3n2)cc1F (10 µM) | 0.0374 | 98% (inactive)
22 | CCCCC/N=c1\ccn(Cc2ccccc2)c2ccccc12 (10 µM) | 0.0295 | 108% (inactive)

Row | SMILES | morphology score [1] | SARS-CoV-2 infection rate [2]
23 | CC(=O)OCC(=O)[C@@]12OC3(CCCC3)O[C@@H]1C[C@H]1[C@@H]3CCC4=CC(=O)C=C[C@]4(C)[C@@]3(F)[C@@H](O)C[C@@]12C [amcinonide] (10 µM) | 0.114 | 110% (inactive)
24 | CCC1NC(=O)c2cc(S(N)(=O)=O)c(Cl)cc2N1 (stereo not drawn) [quinethazone] (10 µM) | 0.339 | 88% (inactive)
25 | O=C(CSc1nc2c(c(=O)n1-c1ccccc1)SCC2)Nc1ccc(-c2ccccc2)cn1 (10 µM) | 0.109 | 112% (inactive)
26 | CN1C(=O)N(c2cc(Cl)cc(Cl)c2)C(=O)[C@]12CN(c1ccc(C(=O)O)cn1)C[C@H]2c1ccc(C#N)cc1 (10 µM) | 0.0204 | 114% (inactive)
27 | COC(=O)Nc1nc2cc(SC(C)C)ccc2[nH]1 [methiazole] (0.833333 µM) | -0.254 | 120% (inactive)
28 | CCCCNC(=O)[C@@H]1Cc2ccccc2N1C(=O)[C@@H](N)CC [butabindide] (10 µM) | 0.203 | 86.5% (inactive)
29 | C#C[C@]1(O)CC[C@H]2[C@@H]3CCC4=C(CCC(=O)C4)[C@H]3CC[C@@]21C [noretynodrel] (10 µM) | 0.0184 | 108% (inactive)
30 | CN1CCN(CCOc2cc(OC3CCOCC3)c3c(Nc4c(Cl)ccc5c4OCO5)ncnc3c2)CC1 [saracatinib] (10 µM) | -0.132 | 110% (inactive)
31 | CC(C)COc1ccc(CNC(=O)N(Cc2ccc(F)cc2)C2CCN(C)CC2)cc1 [pimavanserin] (10 µM) | 0.709 | 23% (active)
32 | O=C(NNc1nc2cc(F)ccc2n2cccc12)c1cnccn1 (10 µM) | 0.0623 | 105% (inactive)
33 | CCCCC(CC)CCC(CC(C)C)OS(=O)(=O)O (stereo not drawn) [sodium-tetradecyl-sulfate] (10 µM) | 0.0389 | 102% (inactive)
34 | CCC(O)(CC(N)=O)c1ccccc1 (stereo not drawn) [3-hydroxy-3-phenylpentanamide] (10 µM) | 0.0251 | 112% (inactive)
35 | C[C@H]1C[C@H]2[C@@H]3CCC4=CC(=O)C=C[C@]4(C)[C@H]3C(=O)C[C@]2(C)[C@@]1(O)C(=O)CO [Betapar (Meprednisone)] (10 µM) | 0.0238 | 108% (inactive)
36 | Cc1ccc(/C=C2/C(=O)C3(C)CCC2C3(C)C)cc1 (stereo not drawn) [3-(4-methylbenzylidene)camphor] (10 µM) | -0.0397 | 114% (inactive)
37 | NCCCCCC(=O)O [aminocaproic-acid] (10 µM) | 0.136 | 89.5% (inactive)
38 | NCC(CS(=O)(=O)O)c1ccc(Cl)cc1 (stereo not drawn) [saclofen] (10 µM) | 0.194 | 94.5% (inactive)
39 | NC(=O)N1c2ccccc2CC(O)c2ccccc21 (stereo not drawn) [licarbazepine] (10 µM) | 0.188 | 97% (inactive)
40 | Fc1ccc(C(OCCN2CCN(C/C=C/c3ccccc3)CC2)c2ccc(F)cc2)cc1 (10 µM) | 0.456 | 65.5% (inactive)
41 | O=S(=O)(c1ccccc1)c1cnc2c(N3CCNCC3)cccc2c1 (10 µM) | -0.0691 | 106% (inactive)
42 | O=C(Nc1cccc2c(=O)cc(-c3nnn[nH]3)oc12)c1ccc(OCCCCc2ccccc2)cc1 [pranlukast] (10 µM) | 0.0454 | 111% (inactive)
43 | O=C(O)CCC(=O)OC[C@@H](NC(=O)C(Cl)Cl)[C@H](O)c1ccc([N+](=O)[O-])cc1 [chloramphenicol-sodium-succinate] (10 µM) | 0.049 | 108% (inactive)
44 | O=C1c2c(O)cc(O)cc2O[C@H](c2cc(O)c(O)c(O)c2)[C@H]1O [dihydromyricetin] (10 µM) | -0.0984 | 108% (inactive)

Row | SMILES | morphology score [1] | SARS-CoV-2 infection rate [2]
45 | CCOC(=O)Nc1ccc2c(c1)N(C(=O)CN(C)C)c1ccccc1CC2 [tiracizine] (10 µM) | -0.162 | 111% (inactive)
46 | CNC(=O)c1cccc2cc(Oc3ccnc4cc(OCC5(N)CC5)c(OC)cc34)ccc12 [lucitanib] (10 µM) | 0.0362 | 104% (inactive)
47 | C#Cc1cccc(Nc2ncnc3cc(OC)c(OCCCCCCC(=O)NO)cc23)c1 (0.833333 µM) | -0.262 | 122% (inactive)
48 | C=CCN1CC[C@]23c4c5ccc(O)c4O[C@H]2C(=O)CC[C@@]3(O)[C@H]1C5 (10 µM) | -0.209 | 114% (inactive)
49 | CC(=O)N[C@@H](Cc1ccc(O)cc1)C(=O)O [N-acetyl-tyrosine] (10 µM) | -0.058 | 114% (inactive)
50 | NC(=O)CN1C=CCC(C(N)=O)=C1 [caricotamide] (10 µM) | 0.109 | 106% (inactive)
51 | N#C/C(=C\c1cn(-c2ccccc2)c2ccccc12)C(=O)O (10 µM) | -0.0582 | 99.5% (inactive)
52 | CCOC(=O)CSCCC1NC(C(=O)O)CS1 (stereo not drawn) [letosteine] (10 µM) | -0.0697 | 117% (inactive)
53 | CCCCCCCCCCCCCCCC(=O)OC(C)C [isopropyl-palmitate] (10 µM) | 0.286 | 77% (inactive)
54 | FC(F)(F)c1cccc(C2=CCN(CCc3ccc4ccccc4c3)CC2)c1 [xaliproden] (10 µM) | -0.0559 | 108% (inactive)
55 | Oc1cc2c(cc1O)[C@@H]1c3ccc(O)c(O)c3OC[C@]1(O)C2 [hematoxylin] (10 µM) | -0.0601 | 114% (inactive)
56 | CC(C)OC(=O)CNC(=O)[C@H](CS)NC(=O)CC[C@H](N)C(=O)O [glutathione-monoisopropyl-ester] (10 µM) | 0.0539 | 101% (inactive)
57 | COc1cccc(N2CCN(C3=Nc4c(F)cccc4[C@H](CC(=O)O)N3c3cc(C(F)(F)F)ccc3OC)CC2)c1 [letermovir] (10 µM) | -0.0548 | 109% (inactive)
58 | CCN(CC)CCCCN1c2ccccc2Oc2ccc(Cl)cc21 (0.833333 µM) | 0.331 | 93% (inactive)
59 | CCNC(=O)CC[C@H](N)C(=O)O [L-theanine] (10 µM) | 0.0421 | 102% (inactive)
60 | COc1ccc(CN(CCN(C)C)c2ccccn2)cc1 [mepyramine] (10 µM) | 0.0933 | 106% (inactive)
61 | CCCCOc1ccc(C(=O)Nc2ccc(F)cc2F)cc1 (10 µM) | 0.18 | 106% (inactive)
62 | O=c1ccc2cc3ccoc3cc2o1 [psoralen] (10 µM) | -0.0337 | 108% (inactive)
63 | CN(CCOc1ccc(CC2SC(=O)NC2=O)cc1)c1ccccn1 (stereo not drawn) [rosiglitazone] (10 µM) | 0.279 | 92.5% (inactive)
64 | Cc1c(C)c(NCC(=O)N(C)C2CCN(Cc3ccc(C(N)=O)cc3)CC2)c(C)c(C)c1N (10 µM) | 0.211 | 91% (inactive)
